# Measurements: PubChem BioAssay (EPA / NIEHS)
# Active and inactive are the calls of the source. The calls were made as follows: active = hit-call score of the fitted dose curve at least 0.9, where 1 is the maximum; inactive = score below 0.9.
# Assays:
# Settings in all cases: mRNA level, 48 h; actives raise or lower the signal
# [1] = read-out: Cytochrome P450 3A4 (Homo sapiens) (UniProt P08684); assay: LTEA_HepaRG_CYP3A4: Life Technologies and Expression Analysis (LTEA) Assay for CYP3A4 using HepaRG (AID 2283487)
# Method in brief: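 Differentiated HepaRG cells, plated 48 h, then dosed 48 h in serum-free induction medium with 0.5% DMSO, 8 half-log concentrations up to 100 uM, duplicate. CYP3A4 mRNA by qRT-PCR, normalized to ACTB/GAPDH/POLR2A; bidirectional fit versus DMSO.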
# [2] = read-out: DNA damage-inducible transcript 3 (DDIT3), DDIT3 (gene 1649); assay: LTEA_HepaRG_DDIT3: Life Technologies and Expression Analysis (LTEA) Assay for DNA damage-inducible transcript 3 (DDIT3) using HepaRG (AID 2283488)
# Method in brief: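 DDIT3 transcript was quantified by qRT-PCR with ACTB/GAPDH/POLR2A normalization after 48 h chemical treatment of differentiated HepaRG cells in 0.5% DMSO. Dosing was eight-point, half-log, top 100 uM, duplicate wells. Curves fitted bidirectionally versus DMSO.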
# [3] = read-out: Pro-epidermal growth factor (Homo sapiens) (UniProt P01133); assay: LTEA_HepaRG_EGF: Life Technologies and Expression Analysis (LTEA) Assay for Epidermal growth factor (EGF) using HepaRG (AID 2283489)
# Method in brief: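 HepaRG cells (~100,000/well, 48 h pre-culture) exposed in duplicate for 48 h in serum-free induction medium to 8 half-log concentrations up to 100 uM in 0.5% DMSO. EGF mRNA by qRT-PCR, normalized to ACTB/GAPDH/POLR2A; bidirectional fit versus DMSO.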
# [4] = read-out: Early growth response protein 1 (EGR1) transcription factor, EGR1 (gene 1958); assay: LTEA_HepaRG_EGR1: Life Technologies and Expression Analysis (LTEA) Assay for Early growth response protein 1 (EGR1) transcription factor using HepaRG (AID 2283490)
# Method in brief: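 EGR1 expression change in human HepaRG after 48 h chemical exposure, assessed by housekeeping-normalized qRT-PCR; concentration-response up to 100 uM, fitted in both directions against DMSO controls.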
# [5] = read-out: Ezrin (EZR), EZR (gene 7430); assay: LTEA_HepaRG_EZR: Life Technologies and Expression Analysis (LTEA) Assay for Ezrin (EZR) using HepaRG (AID 2283491)
# Method in brief: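 EZR transcript levels came from Fluidigm qRT-PCR and were normalized to three housekeeping genes after 48 h chemical exposure of HepaRG cells. Dosing used an 8-point half-log series with a 100 uM top concentration in 0.5% DMSO, tested in duplicate; both directions were fitted versus vehicle.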
# CYP3A5 (gene 1577) = assay: LTEA_HepaRG_CYP3A5: Life Technologies and Expression Analysis (LTEA) Assay for CYP3A5 using HepaRG (AID 2283493)
# Method in brief: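 mRNA levels were quantified by qRT-PCR on Fluidigm arrays and normalized to three housekeeping genes. Differentiated HepaRG cells received 48 h exposure (top 100 uM, half-log steps, 0.5% DMSO vehicle, duplicate); bidirectional fitting versus DMSO.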
# [6] = read-out: Fatty Acid-Binding Protein 1 (FABP1), FABP1 (gene 2168); assay: LTEA_HepaRG_FABP1: Life Technologies and Expression Analysis (LTEA) Assay for Fatty Acid-Binding Protein 1 (FABP1) using HepaRG (AID 2283494)
# Method in brief: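 Values reflect bidirectional concentration-response fitting of FABP1 mRNA change against 0.5% DMSO controls. Human HepaRG cultures received eight half-log doses (top 100 uM) for 48 h; expression quantified by TaqMan qRT-PCR with housekeeping-gene normalization.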
# [7] = read-out: Cytochrome P450 4A22 (Homo sapiens) (UniProt Q5TCH4); assay: LTEA_HepaRG_CYP4A22: Life Technologies and Expression Analysis (LTEA) Assay for Cytochrome P450 4A22 (CYP4A22) using HepaRG (AID 2283495)
# Method in brief: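 Differentiated HepaRG cells in serum-free induction medium exposed 48 h in duplicate to eight half-log concentrations up to 100 uM in 0.5% DMSO. CYP4A22 mRNA quantified by TaqMan qRT-PCR, normalized to ACTB, GAPDH and POLR2A; bidirectional fit versus DMSO.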
# [8] = read-out: Cytochrome P450 7A1 (Homo sapiens) (UniProt P22680); assay: LTEA_HepaRG_CYP7A1: Life Technologies and Expression Analysis (LTEA) Assay for Cytochrome P450 7A1 (CYP7A1) using HepaRG (AID 2283496)
# Method in brief: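 HepaRG, 48 h exposure, 8-pt half-log series from 100 uM, 0.5% DMSO vehicle, duplicates. Readout: TaqMan qRT-PCR mRNA vs three housekeeping genes; bidirectional curve fit against DMSO baseline.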
# [9] = read-out: Glutathione S-Transferase (GSTA2), GSTA2 (gene 2939); assay: LTEA_HepaRG_GSTA2: Life Technologies and Expression Analysis (LTEA) Assay for Glutathione S-Transferase (GSTA2) using HepaRG (AID 2283497)
# Method in brief: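 Oxidative-stress marker GSTA2 is quantified by TaqMan qRT-PCR in HepaRG cultures treated 48 h across an eight-point range to 100 uM. Expression is normalized to endogenous controls and compared with 0.5% DMSO vehicle.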
# [10] = read-out: Glutamate-cysteine ligase catalytic (GCLC), GCLC (gene 2729); assay: LTEA_HepaRG_GCLC: Life Technologies and Expression Analysis (LTEA) Assay for Glutamate-cysteine ligase catalytic (GCLC) using HepaRG (AID 2283498)
# Method in brief: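 Oxidative-stress marker GCLC is measured as mRNA change in human HepaRG liver cells after 48 h chemical treatment in 0.5% DMSO, eight concentrations from 100 uM. Activity is fitted bidirectionally against vehicle.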
# [11] = read-out: growth arrest and DNA damage 45 (GADD45G), GADD45G (gene 10912); assay: LTEA_HepaRG_GADD45G: Life Technologies and Expression Analysis (LTEA) Assay for growth arrest and DNA damage 45 (GADD45G) using HepaRG (AID 2283499)
# Method in brief: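 Differentiated human HepaRG cells, 48 h post-plating, exposed 48 h in serum-free induction medium to 8 half-log concentrations (top 100 uM, 0.5% DMSO) in duplicate. GADD45G mRNA measured by Fluidigm TaqMan qRT-PCR, normalized to ACTB, GAPDH, POLR2A; bidirectional fit versus DMSO.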
# [12] = read-out: Glutamate-cysteine ligase regulatory (GCLM), GCLM (gene 2730); assay: LTEA_HepaRG_GCLM: Life Technologies and Expression Analysis (LTEA) Assay for Glutamate-cysteine ligase regulatory (GCLM) using HepaRG (AID 2283500)
# Method in brief: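 GCLM expression quantified by qRT-PCR, normalized to three housekeeping genes, after 48 h chemical treatment of HepaRG cells in duplicate at 8 concentrations (top 100 uM, half-log steps, 0.5% DMSO). Changes fitted both directions against vehicle.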
# [13] = read-out: Glutathione S-transferase M3 (GSTM3), GSTM3 (gene 2947); assay: LTEA_HepaRG_GSTM3: Life Technologies and Expression Analysis (LTEA) Assay for Glutathione S-transferase M3 (GSTM3) using HepaRG (AID 2283501)
# Method in brief: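 Differentiated human HepaRG cells were exposed in duplicate for 48 h in serum-free induction medium, 8 points from 100 uM top in half-log steps, 0.5% DMSO. GSTM3 mRNA was measured by TaqMan qRT-PCR, normalized to ACTB, GAPDH and POLR2A; bidirectional fit versus DMSO.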
# [14] = read-out: Heat shock 70 kDa protein 1 (HSPA1A), gene 3303; assay: LTEA_HepaRG_HSPA1A: Life Technologies and Expression Analysis (LTEA) Assay for Heat shock 70 kDa protein 1 (HSPA1A) using HepaRG (AID 2283502)
# Method in brief: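 HSPA1A expression measured by qRT-PCR with ACTB/GAPDH/POLR2A normalization; curves fitted in both directions relative to DMSO vehicle. Exposure: 48 h in HepaRG cells, duplicate 8-point half-log series from 100 uM, 0.5% DMSO, serum-free induction medium.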
# [15] = read-out: Hypoxia-inducible factor 1-alpha (Homo sapiens) (UniProt Q16665); assay: LTEA_HepaRG_HIF1A: Life Technologies and Expression Analysis (LTEA) Assay for Hypoxia-inducible factor 1 (HIF1A) Trancription factor using HepaRG (AID 2283503)
# Method in brief: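 HIF1A transcript level read by qRT-PCR (ACTB, GAPDH, POLR2A normalization) after 48 h chemical exposure of HepaRG cultures. Eight half-log concentrations, top 100 uM, 0.5% DMSO vehicle, duplicates; bidirectional curve fit against DMSO baseline.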
# [16] = read-out: 3-Hydroxy-3-Methylglutaryl-CoA Synthase 2 (HMGCS2), HMGCS2 (gene 3158); assay: LTEA_HepaRG_HMGCS2: Life Technologies and Expression Analysis (LTEA) Assay for 3-Hydroxy-3-Methylglutaryl-CoA Synthase 2 (HMGCS2) using HepaRG (AID 2283504)
# Method in brief: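 Human HepaRG cells in serum-free induction medium were exposed in duplicate for 48 h to 8-point half-log series from 100 uM top in 0.5% DMSO. HMGCS2 mRNA measured by TaqMan qRT-PCR, normalised to ACTB, GAPDH, POLR2A; bidirectional fit versus DMSO.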
# HGF (gene 3082) = assay: LTEA_HepaRG_HGF: Life Technologies and Expression Analysis (LTEA) Assay for Hepatocyte Growth Facto (HGF) using HepaRG (AID 2283505)
# Method in brief: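 Differentiated HepaRG cells in serum-free induction medium exposed 48 h in duplicate, 8 half-log concentrations from 100 uM in 0.5% DMSO. HGF mRNA by qRT-PCR, normalised to ACTB, GAPDH, POLR2A; bidirectional fitting.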
# [17] = read-out: Cytochrome P450 3A7 (Homo sapiens) (UniProt P24462); assay: LTEA_HepaRG_CYP3A7: Life Technologies and Expression Analysis (LTEA) Assay for CYP3A7 using HepaRG (AID 2283492)
# Method in brief: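 Differentiated HepaRG cells in serum-free induction medium exposed 48 h in duplicate to 8-point half-log series from 100 uM top in 0.5% DMSO. CYP3A7 mRNA by qRT-PCR, normalized to ACTB/GAPDH/POLR2A, bidirectional fit versus DMSO.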
# Chain of Cytochrome P450 3A4 (Homo sapiens) (P08684 whole entry, looked up): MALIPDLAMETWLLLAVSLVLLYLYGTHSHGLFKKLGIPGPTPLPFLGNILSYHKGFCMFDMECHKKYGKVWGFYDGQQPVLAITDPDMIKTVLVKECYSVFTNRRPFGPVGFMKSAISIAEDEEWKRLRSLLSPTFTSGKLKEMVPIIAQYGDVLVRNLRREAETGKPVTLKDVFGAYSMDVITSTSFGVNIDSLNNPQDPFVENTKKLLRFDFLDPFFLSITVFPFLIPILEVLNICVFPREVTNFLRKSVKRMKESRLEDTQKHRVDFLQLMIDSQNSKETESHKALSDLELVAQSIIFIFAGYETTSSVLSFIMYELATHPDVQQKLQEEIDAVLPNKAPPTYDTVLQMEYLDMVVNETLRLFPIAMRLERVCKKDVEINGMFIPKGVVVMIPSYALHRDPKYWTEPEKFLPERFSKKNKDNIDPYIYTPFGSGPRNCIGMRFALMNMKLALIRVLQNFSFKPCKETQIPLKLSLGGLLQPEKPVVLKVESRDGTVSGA
# Chain of Hypoxia-inducible factor 1-alpha (Homo sapiens) (Q16665 whole entry, looked up): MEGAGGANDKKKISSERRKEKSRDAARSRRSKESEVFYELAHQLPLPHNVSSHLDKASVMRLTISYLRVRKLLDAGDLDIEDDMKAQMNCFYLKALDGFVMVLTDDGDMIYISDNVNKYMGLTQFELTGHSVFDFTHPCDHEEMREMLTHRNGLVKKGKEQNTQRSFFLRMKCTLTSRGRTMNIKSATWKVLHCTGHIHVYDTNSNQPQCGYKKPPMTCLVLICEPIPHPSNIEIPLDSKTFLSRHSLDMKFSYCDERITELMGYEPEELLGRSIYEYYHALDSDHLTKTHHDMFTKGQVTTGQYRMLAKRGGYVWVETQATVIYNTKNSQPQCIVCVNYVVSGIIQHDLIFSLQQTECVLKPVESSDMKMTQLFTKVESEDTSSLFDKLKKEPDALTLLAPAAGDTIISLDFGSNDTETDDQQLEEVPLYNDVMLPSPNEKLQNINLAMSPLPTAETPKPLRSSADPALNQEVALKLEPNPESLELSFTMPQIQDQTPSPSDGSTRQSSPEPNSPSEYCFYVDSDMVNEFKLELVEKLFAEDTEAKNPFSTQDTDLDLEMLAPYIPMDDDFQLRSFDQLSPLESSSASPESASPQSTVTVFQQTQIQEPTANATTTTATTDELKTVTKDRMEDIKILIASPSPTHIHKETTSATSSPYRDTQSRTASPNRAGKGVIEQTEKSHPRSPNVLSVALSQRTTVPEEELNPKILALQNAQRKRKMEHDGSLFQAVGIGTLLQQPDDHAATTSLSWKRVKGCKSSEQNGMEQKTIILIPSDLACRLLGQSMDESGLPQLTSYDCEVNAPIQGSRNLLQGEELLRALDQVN
# Chain of Cytochrome P450 3A7 (Homo sapiens) (P24462 whole entry, looked up): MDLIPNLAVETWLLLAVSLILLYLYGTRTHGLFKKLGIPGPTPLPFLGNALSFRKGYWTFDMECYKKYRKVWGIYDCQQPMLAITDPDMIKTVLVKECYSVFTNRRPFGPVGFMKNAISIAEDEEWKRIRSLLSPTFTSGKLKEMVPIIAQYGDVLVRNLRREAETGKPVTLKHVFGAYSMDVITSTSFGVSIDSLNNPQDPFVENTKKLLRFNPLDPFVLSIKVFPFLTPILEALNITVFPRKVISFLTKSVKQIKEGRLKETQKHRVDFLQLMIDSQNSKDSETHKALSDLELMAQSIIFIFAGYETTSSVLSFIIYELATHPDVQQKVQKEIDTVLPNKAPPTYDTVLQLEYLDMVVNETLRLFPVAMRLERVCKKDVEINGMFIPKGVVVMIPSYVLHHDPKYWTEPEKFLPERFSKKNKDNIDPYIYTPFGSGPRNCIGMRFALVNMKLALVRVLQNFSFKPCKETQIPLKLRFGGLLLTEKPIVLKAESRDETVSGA
compound,measurement,setting,value
CC(C)(c1ccccc1)c1ccc(O)cc1,outcome,[1],inactive
same,outcome,[2],inactive
same,outcome,[3],inactive
same,outcome,[4],inactive
same,outcome,[5],inactive
same,outcome,CYP3A5 (gene 1577),inactive
same,outcome,[6],inactive
same,outcome,[7],inactive
same,AC50,[8],88.7 µM (active)
same,AC50,[9],87.3 µM (active)
same,outcome,[10],inactive
same,outcome,[11],inactive
same,outcome,[12],inactive
same,outcome,[13],inactive
same,outcome,[14],inactive
same,outcome,[15],inactive
same,outcome,[16],inactive
same,AC50,HGF (gene 3082),83.2 µM (active)
c1cc2ccc3cccc4ccc(c1)c2c34,outcome,[2],inactive
same,outcome,[3],inactive
same,outcome,[4],inactive
same,outcome,[5],inactive
same,outcome,CYP3A5 (gene 1577),inactive
same,outcome,[6],inactive
same,outcome,[7],inactive
same,outcome,[8],inactive
same,outcome,[9],inactive
same,outcome,[10],inactive
same,outcome,[11],inactive
same,outcome,[12],inactive
same,outcome,[13],inactive
same,outcome,[14],inactive
same,outcome,[15],inactive
same,outcome,[16],inactive
same,outcome,HGF (gene 3082),inactive
O=C(O)C(F)(F)C(F)(F)C(F)(F)C(F)(F)C(F)(F)F,outcome,[1],inactive
same,outcome,[2],inactive
same,outcome,[3],inactive
same,outcome,[4],inactive
same,outcome,[5],inactive
same,outcome,CYP3A5 (gene 1577),inactive
same,AC50,[6],12 µM (active)
same,AC50,[7],13.3 µM (active)
same,outcome,[8],inactive
same,outcome,[9],inactive
same,outcome,[10],inactive
same,outcome,[11],inactive
same,outcome,[12],inactive
same,outcome,[13],inactive
same,outcome,[14],inactive
same,outcome,[15],inactive
same,AC50,[16],2.41 µM (active)
same,outcome,HGF (gene 3082),inactive
COS(=O)(=O)OC,outcome,[1],inactive
same,outcome,[2],inactive
same,outcome,[3],inactive
same,outcome,[4],inactive
same,outcome,[5],inactive
same,outcome,[17],inactive
same,outcome,CYP3A5 (gene 1577),inactive
same,outcome,[6],inactive
same,outcome,[7],inactive
same,outcome,[8],inactive
same,outcome,[9],inactive
same,outcome,[10],inactive
same,outcome,[11],inactive
same,outcome,[13],inactive
same,outcome,[14],inactive
same,outcome,[15],inactive
same,outcome,[16],inactive
same,outcome,HGF (gene 3082),inactive
C[C@]12CCC(=O)C=C1CC[C@@H]1[C@@H]2CC[C@@]2(C)[C@H]1CC[C@]2(C)O,outcome,[1],inactive
same,AC50,[2],80 µM (active)
same,outcome,[3],inactive
same,outcome,[4],inactive
same,outcome,[5],inactive
same,outcome,[17],inactive
same,outcome,CYP3A5 (gene 1577),inactive
same,outcome,[6],inactive
same,AC50,[7],69.8 µM (active)
same,AC50,[8],1.9 µM (active)
same,outcome,[9],inactive
same,outcome,[10],inactive
same,outcome,[11],inactive
same,outcome,[13],inactive
same,outcome,[14],inactive
same,outcome,[15],inactive
same,AC50,[16],69 µM (active)
same,outcome,HGF (gene 3082),inactive
